Screens (PubChem BioAssay)
Sampled rows, rich in hits. Any-hit rate of the full collection: about 2.4%.
ATXN viability: Viability Counterscreen for Primary qHTS for Inhibitors of ATXN expression. S2 cells (HEK-293 line with an ATXN2-luciferase reporter) viability, CellTiter-Fluor protease fluorescence, 24 h. Potency, µM (top dose mostly 56.7 µM), actives largely listed as cytotoxic. 400,000 compounds, 0.49% hits. AID 651635, 2014; also: nearly all actives have a fitted effect of over 40% in size
ATXN2 expr inh: Primary qHTS for Inhibitors of ATXN expression; AID 1745845, 2022; HEK-293 ATXN2-luciferase reporter, luminescence, 24 h; Potency, µM (titrated, usually from 57 µM), without a hit: at the top dose activity change, negative = inhibition, hits mostly inhibitors; 360,000 compounds, 0.72% hits; also: % is scaled to controls: 0 for no effect and ±100 for the full control effect; nearly all actives have a fitted effect of over 55% in size
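qHTS (up to 57 uM final) was run with 24 h compound exposure of reporter cells at 37 °C. Each well was multiplexed: SteadyGlo luminescence measured ATXN2-luciferase expression after a fluorogenic Gly-Phe-AFC viability readout (25 uM final).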
Apoferritin bind: qHTS Assay for Identification of Novel General Anesthetics; apoferritin/1-aminoanthracene competitive binding, fluorescence; Potency, µM (highest dose often 77.5 µM), for the others: top-dose activity change, negative = displacement, actives largely listed as inhibitors; AID 485281, 2010; 350,000 compounds, 0.074% hits; also: % is scaled to controls: 0 for no effect and ±100 for the full control effect; nearly all actives have a fitted effect of over 20% in size
Target sequence (P02791 2-175 limits assumed): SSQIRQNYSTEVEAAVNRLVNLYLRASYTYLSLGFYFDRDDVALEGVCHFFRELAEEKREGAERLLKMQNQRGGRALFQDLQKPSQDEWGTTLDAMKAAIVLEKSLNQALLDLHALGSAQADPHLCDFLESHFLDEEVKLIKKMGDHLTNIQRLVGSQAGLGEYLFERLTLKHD
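In PBS, apoferritin at 10 uM is loaded with 1-AMA from a 50% saturated solution. After 10 min of compound exposure at ambient temperature, reduced 535 nm fluorescence indicates probe displacement.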
HepG2 viability: qHTS for Inhibitors of TGF-b: Cytotox Counterscreen; HepG2 CAGA-GFP viability, ATP luminescence, 18 h; Potency, µM (titrated, usually from 46.1 µM), inactives show at the top dose activity change, negative = cytotoxicity, usual class: cytotoxic; 410,000 compounds, 0.76% hits
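HepG2 CAGA-GFP cells (1000/well, DMEM with 1% FBS) received compound, then TGF-beta at 500 pg/mL final, and were incubated 18 hours at 37 degrees C. Viability was read by CellTiter-Glo luminescence. Media-only wells were set as complete cell-killing and DMSO as no toxicity.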
TGFb SMAD3 inh: qHTS for Inhibitors of TGF-b. HepG2 CAGA-GFP TGF-b/SMAD3 reporter, GFP fluorescence, 18 h; TGF-beta stimulated, 500 pg/mL final. Potency, µM (top dose mostly 46.1 µM), without a hit: at the top dose activity, negative = inhibition, most hits filed as inhibitors. 410,000 compounds, 1.2% hits. AID 588855, 2011; also: % is scaled to controls: 0 for no effect and ±100 for the full control effect; nearly all actives have a fitted effect of over 65% in size
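GFP signal (ex488/em500-530) from TGF-beta-stimulated HEPG2 CAGA-GFP cells, 500 pg/mL final, 18 h at 37 degrees C in DMEM plus 1% FBS, normalized to unstimulated and DMSO-stimulated controls.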
* marks the source's active call; other numbers are inactive results; i = inactive; ? = inconclusive; / = no result shown; ! = a repeat was not active; [ ] = dose if it differs, or a comment. Calls follow the shape of the dose curve; as a rule, active = well fitted curve in the direction sought with a large enough effect; inconclusive = small, poorly fitted or top-dose-only effect, or another doubt; inactive = no such curve, though single readings can be large; an effect the other way counts as inactive or inconclusive. Potency is read from the fitted curve at half-maximal effect.

SMILES	ATXN viability	ATXN2 expr inh	Apoferritin bind	HepG2 viability	TGFb SMAD3 inh
O=C(O)c1ccccc1C(=O)Nc1ccc(-c2ccccc2)cc1	/	22%	/	/	/
CCOc1ccc(NC(=O)C2CCC(CNS(=O)(=O)c3ccc4c(c3)CCCC(=O)N4)CC2)cc1 (stereo not drawn)	?	-3%	4%	0%	3%
CC(C)n1cnc2c(NCc3ccccc3)cc(N[C@H](C)CO)cc21	0.89µM*	1.1µM*	/	0.63µM*	?
Cc1ccc(OCC(=O)c2cc(C)n(-c3ccccc3)c2C)c([N+](=O)[O-])n1	i	3.2µM*	-16%	-15%	?
Cc1cc(N(C)C)c(C)cc1/C=C/c1ccnc2ccccc12	/	/	/	-42%	-25%
OC1CCCN(Cc2ccc3ccc4cccc5ccc2c3c45)C1 (stereo not drawn)	?	?	-24%	-60%	20µM*
CC(C)=CCC/C(C)=C/CNC(=O)C[C@H]1C[C@H](C(=O)N2CCOCC2)[C@@]2(C)c3[nH]c4cc(-c5ccco5)ccc4c3CCN2C1=O	/	?	/	-77%	13µM*
CCSc1nnc(C(C)NS(=O)(=O)c2cccc(Cl)c2C)n1C (stereo not drawn)	i	/	/	/	/
O=C(NCCc1ccccc1)c1nccc2ccccc12	i	30%	/	-14%	-7%
CCCCN1CC(c2nc3ccccc3n2CCCCOc2ccccc2C)CC1=O (stereo not drawn)	?	-24%	-1%	18µM*	?
CC1(C)CC(=O)C2=C(C1)NC(Nc1nc3ccccc3o1)=NC2c1ccccc1Cl (stereo not drawn)	/	/	/	-3%	16%
O=C(NCc1ccc(Cl)cc1)c1ccc(-c2ccccc2C(F)(F)F)o1	i	-17%	-4%	-59%	16µM*
Cc1ccc(-c2nnc(Nc3ccc(O)cc3)c3ccccc23)cc1S(=O)(=O)N1CCN(C)CC1	?	?	-14%	-21%	10µM*
CCOc1cc(CNc2ccccc2)cc(Br)c1OCc1ccc(F)cc1	i	-1%	106%	-1%	-6%
Cc1ccc(CN2CCc3nnc(C(C)NC(=O)c4cc(F)ccc4F)n3CC2)o1 (stereo not drawn)	i	/	/	/	/
c1ccc(-n2ncc3c(N4CCCCC4)ncnc32)cc1	i	13µM*	-14%	-26%	-4%
N#C/C(=C\c1ccc([N+](=O)[O-])o1)c1nc2ccccc2[nH]1	i	13µM*	7%	-35%	?
CCOc1ccc2c(ccc(/C=C/c3cc(C)c4cccnc4c3O)[n+]2C)c1	7.5µM*	?	/	-103%	7.1µM*
CC(C)CC(N)c1csc(Nc2ncccn2)n1 (stereo not drawn)	?	?	/	-23%	11µM*
COc1ccc(C(NC(=O)c2cccnc2)c2cc(Cl)c3cccnc3c2O)cc1OC (stereo not drawn)	i	16µM*	-10%	-102%	?
Cc1cnccc1/C=C/c1ccc(N)cc1	/	/	/	-23%	5%
Cc1cc(F)cc(-c2cc(C(=O)NCc3cccc(Cl)c3)[nH]n2)c1	i	-5%	/	-14%	32%
CCN(CCCNC(=O)c1cc2cc3ccc(C)cc3nc2s1)c1ccccc1	i	17%	4%	-28%	6.3µM*
COc1ccc(O[C@H]2C=C[C@@H](c3ccccc3)O[C@H]2COC(=O)CC/C(C)=N\O[C@@H](C)c2cn([C@H]3COC[C@H]3O)nn2)cc1	/	/	5%[15.3 µM]	/	/
COc1cc(-c2ccc(Cl)cn2)cc2c1OCCN(C(=O)c1ccccc1-n1cccn1)C2	i	/	/	/	/
SMILES	ATXN viability	ATXN2 expr inh	Apoferritin bind	HepG2 viability	TGFb SMAD3 inh
CCOC(=O)CN[C@@H](C(=O)N1CC[C@H]1C(=O)NCc1ccc(/C(N)=N/O)cc1)C1CCCCC1	i	/	/	/	/
Cc1cc(C(=O)CCl)c(C)n1-c1cccc([N+](=O)[O-])c1	25µM*	?	-8%	-95%	?
CCn1c2ccccc2c2cc(/C=N/NC(=O)c3ccncc3)ccc21	?	?	-2%	-34%	8.9µM*
O=C(Nc1nc2cc3c(cc2s1)OCCO3)C1=COCCO1	i	?	-2%	8.9µM*	-13%
Cc1cc(C)c(C(=O)Nc2ccc3c(c2)OCCO3)c(C)c1	i	/	/	13%	-1%
O=C(O)CSCC(=O)Nc1ccc(C2CCCCC2)cc1	i	2.2µM*	?	-84%	-4%
CN(C)CCNc1nc(-c2ccco2)c2c(c1C#N)CC(C)(C)OC2	i	-32%	24%	3%	-19%
COc1cccc(-n2nnnc2S(C)(=O)=O)c1	28µM*	?	-15%	-101%	?
Cc1ccc(Nc2nc(N)nc(CSc3nc4ccccc4s3)n2)cc1	/	?	-19%	-63%	13µM*
CCCCN1CC(c2nc3ccccc3n2CCCCOc2c(C)cccc2C)CC1=O (stereo not drawn)	?	22µM*	-3%	-118%	?
Cc1cccc(Cn2cccc2CNS(=O)(=O)c2ccc(C)c(C)c2)c1	i	?	120%	-106%	18µM*
NC(=O)CCC(NC(=O)c1ccc(Cl)cc1)C(=O)O (stereo not drawn)	i	4%[11.3 µM]	-2%	3%	1%
OCCN1CCN(CC(O)COc2ccc(C34CC5CC(CC(C5)C3)C4)cc2)CC1 (stereo not drawn)	i	-27%	?	16µM*	?
Cc1ccc(Cc2c(-c3ccc(C)cc3)nc3c(C)cc(Br)cn23)cc1	i	1%	/	-16%	?
CC1=CC(C)(C)N2C(=O)C3(NCCc4c3[nH]c3ccccc43)c3cc(C)cc1c32 (stereo not drawn)	22µM*	-20%	-15%	-2%	?
O=C(Nc1ccccc1C(=O)N/N=C/c1ccco1)c1ccc(F)cc1	i	-9%	-2%	13µM*	?
Cc1c(C(=O)N(C)C2CCOC2)sc2ncnc(NCC3(c4ccccc4)CCOCC3)c12 (stereo not drawn)	i	/	/	/	/
O=C(N/N=C\c1c(O)ccc2ccccc12)c1ccc(Cn2cccn2)o1	i	3.5µM*	315%	-26%	49%
Cc1nc2c(-c3ccccc3)c(C)[nH]n2c(=O)c1Cc1ccc(Br)cc1	/	/	-1%	-46%	2.5µM*
Cc1ccc(C)c(CN2CCC(CNC(=O)Nc3ccc(Cl)cc3)CC2)c1	i	12%	-1%	2%	0%
Nc1[nH]nc2nc3ccccc3cc12	?	-7%	-8%	-27%	-14%
CCN(CC)CCOc1ccc(Nc2ncc3cc(-c4c(Cl)cccc4Cl)c(=O)n(C)c3n2)cc1	/	1.7µM*	/	/	/
